In PubChem BioAssay (Tox21):
Records with an inconclusive call do not appear. Active and inactive are the calls of the source. Unless noted, calls come from the whole dose curve; as a rule, active = well fitted curve in the direction sought with a large enough effect in the repeat runs; inconclusive = weak or mixed curves; inactive = flat fitted curve, though single readings scatter.

How the values were obtained:
[1] = qHTS assay to test for compound auto fluorescence at 535 nm (green) in HEK293 cells (AID 720680)
[2] = qHTS assay to test for compound auto fluorescence at 460 nm (blue) in HEK293 cell free culture (AID 720681)
How it was run: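 Compounds were added to cell-free DMEM with 10% FBS and fluorescence read directly. The blue channel used 405 nm excitation and 460 nm emission, with triamterene as the reference fluorophore.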

[3] = qHTS assay to test for compound auto fluorescence at 535 nm (green) in HEK293 cell free culture (AID 720682)
How it was run: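 Green-label autofluorescence (485 nm excitation, 535 nm emission) measured on compound added to cell-free culture medium (DMEM, 10% FBS). Output is expressed relative to fluorescein.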

[4] = qHTS assay to test for compound auto fluorescence at 590 nm (red) in HEK293 cell free culture (AID 720683)
How it was run: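 Cell-free wells of DMEM with 10% FBS received compound, and intrinsic fluorescence was read at excitation/emission 540/590 nm. Values expressed as equivalence to Rose Bengal sodium.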

[5] = qHTS assay to test for compound auto fluorescence at 590 nm (red) in HepG2 cell free culture (AID 720684)
How it was run: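 Compounds are added to culture medium (MEM, 10% FBS) lacking cells, then fluorescence is read at excitation 540 nm, emission 590 nm, with Rose Bengal sodium as the equivalency standard.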

[6] = qHTS assay to test for compound auto fluorescence at 460 nm (blue) in HepG2 cell free culture (AID 720685)
How it was run: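 Compound (23 nL) or DMSO pinned into cell-free MEM with 10% FBS; blue fluorescence read at 405/460 nm excitation/emission, expressed as auto-fluorescence equivalency to triamterene.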

[7] = qHTS assay to test for compound auto fluorescence at 535 nm (green) in HepG2 cell free culture (AID 720686)
[8] = target: Glucocorticoid receptor (Homo sapiens) (UniProt P04150); assay: qHTS assay to identify small molecule agonists of the glucocorticoid receptor (GR) signaling pathway (AID 720691; active = well fitted activation curve with a large enough effect in the signal ratio in the repeat runs, not every such curve was filed as active; the % refers to the signal ratio)
How it was run: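 Reporter read-out: fluorescence intensity following 2 h room-temperature LiveBLAzer B/G FRET substrate loading. Prior step: GR-bla HeLa cells held 4 h, then treated 18 h at 37 C.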

[9] = qHTS assay to test for compound auto fluorescence at 460 nm (blue) in HepG2 cells (AID 720687)
How it was run: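 HepG2 cells in MEM with 10% FBS, attached overnight at 37 C, were exposed to compound or DMSO for 1 hr at 37 C, 5% CO2. Blue fluorescence was read at 405/460 nm, with triamterene as reference fluorophore.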

[10] = target: Glucocorticoid receptor (Homo sapiens) (UniProt P04150); assay: qHTS assay to identify small molecule antagonists of the glucocorticoid receptor (GR) signaling pathway (AID 720692; active = well fitted inhibition curve with a large enough effect in the signal ratio in the repeat runs, not every such curve was filed as active; the % refers to the signal ratio)
How it was run: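 Dexamethasone (5 nM final) stimulated a stably integrated GRE-beta-lactamase reporter in HeLa cells during 18 h co-incubation with compounds; signal was quantified as fluorescence intensity of B/G FRET substrate after 2 h.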
% is set by controls: 0 for no effect and ±100 for the full control effect.

Chain of Glucocorticoid receptor (Homo sapiens) (P04150 whole entry, looked up): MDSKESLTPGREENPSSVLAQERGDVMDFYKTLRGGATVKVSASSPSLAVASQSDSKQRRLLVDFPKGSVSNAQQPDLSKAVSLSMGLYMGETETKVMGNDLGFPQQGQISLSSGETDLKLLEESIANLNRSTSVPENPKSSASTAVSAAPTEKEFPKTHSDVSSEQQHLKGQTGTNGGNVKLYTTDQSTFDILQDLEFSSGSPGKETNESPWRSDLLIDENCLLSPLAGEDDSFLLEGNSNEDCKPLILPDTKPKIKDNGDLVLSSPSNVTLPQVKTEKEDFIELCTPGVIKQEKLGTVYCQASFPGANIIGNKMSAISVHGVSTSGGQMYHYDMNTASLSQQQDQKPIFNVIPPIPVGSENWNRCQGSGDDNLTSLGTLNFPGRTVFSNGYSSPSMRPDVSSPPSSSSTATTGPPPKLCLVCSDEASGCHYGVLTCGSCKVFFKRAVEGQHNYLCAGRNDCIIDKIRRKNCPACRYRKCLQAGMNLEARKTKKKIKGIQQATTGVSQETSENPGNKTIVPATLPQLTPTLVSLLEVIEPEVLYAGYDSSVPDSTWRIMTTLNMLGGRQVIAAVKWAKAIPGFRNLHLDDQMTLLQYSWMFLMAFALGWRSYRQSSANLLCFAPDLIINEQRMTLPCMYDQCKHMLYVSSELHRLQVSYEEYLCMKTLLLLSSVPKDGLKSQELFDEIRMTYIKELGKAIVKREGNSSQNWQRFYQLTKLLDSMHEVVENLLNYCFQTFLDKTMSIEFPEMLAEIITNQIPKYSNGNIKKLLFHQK

Nc1nc(Cl)nc2c1ncn2[C@H]1C[C@H](O)[C@@H](CO)O1
inactive: outcome [1] | Potency [2] | outcome [3] | outcome [4] | outcome [5] | outcome [6] | outcome [7] | Potency [8]

Cc1ccc(NC=O)c(C)c1
inactive: outcome [1] | Potency [2] | outcome [3] | outcome [4] | outcome [5] | outcome [6] | outcome [7] | outcome [9] | Potency [8] | Potency [10]

CCCCOc1ccc(N)cc1
inactive: outcome [1] | Potency [2] | outcome [3] | outcome [4] | outcome [5] | outcome [6] | outcome [7] | Potency [8] | Potency [10]

O=C(O)c1ccc(O)c(O)c1
inactive: outcome [1] | Potency [2] | outcome [3] | outcome [4] | outcome [5] | outcome [6] | outcome [7] | outcome [9] | Potency [8] | Potency [10]

C=C[Si]1(C)O[Si](C)(C=C)O[Si](C)(C=C)O[Si](C)(C=C)O1 (centres undefined)
inactive: outcome [1] | Potency [2] | outcome [3] | outcome [4] | outcome [5] | outcome [6] | outcome [7] | Potency [8] | Potency [10]

O=C(O)c1ccc2cc(O)ccc2c1
inactive: outcome [1] | outcome [3] | outcome [4] | outcome [5] | outcome [6] | outcome [7] | outcome [9] | Potency [8]

CCC(C)C1N=C(C)C(C)S1 (centres undefined)
inactive: outcome [1] | outcome [3] | outcome [4] | outcome [5] | outcome [6] | outcome [7] | outcome [9] | Potency [8] | Potency [10]

Nc1ccccc1Nc1ccccc1
inactive: outcome [1] | outcome [3] | outcome [4] | outcome [5] | outcome [6] | outcome [7] | outcome [9]

CC(=O)Nc1cccc(N)c1
inactive: outcome [1] | outcome [3] | outcome [4] | outcome [5] | outcome [7] | outcome [9] | Potency [8] | Potency [10]

CC1=C(C)C(=O)C(CCCCC#CCCCC#CCO)=C(C)C1=O
inactive: outcome [1] | outcome [3] | outcome [4] | outcome [5] | outcome [6] | outcome [7] | outcome [9] | Potency [8] | Potency [10]

CCCCCCC/C=C/C=O
inactive: outcome [1] | outcome [3] | outcome [4] | outcome [5] | outcome [6] | outcome [7] | outcome [9] | Potency [8]

Clc1cc(Cl)c2c(c1)N=C1CCCCCN1C2
inactive: outcome [1] | outcome [3] | outcome [4] | outcome [5] | outcome [6] | outcome [7] | outcome [9] | Potency [8] | Potency [10]

CCCCCCCCNC
inactive: outcome [1] | outcome [3] | outcome [4] | outcome [5] | outcome [6] | outcome [7] | outcome [9] | Potency [8] | Potency [10]

c1ccc(-c2ccc(-c3ccccc3)cc2)cc1
inactive: fluorescence, % of fluorescein [1] 0.0075% [at 18.6 µM] | fluorescence, % of fluorescent control [2] -0.0624% [at 18.6 µM] | activity change [3] -0.0551% [at 18.6 µM] | fluorescence, % of fluorescent control [4] -0.201% [at 18.6 µM] | fluorescence, % of Rose Bengal [5] -0.0264% [at 18.6 µM] | fluorescence, % of fluorescent control [6] 0.0163% [at 18.6 µM] | fluorescence, % of fluorescein control [7] -0.0394% [at 18.6 µM] | Potency [8] | Potency [10]

O=C(c1ccc(Cl)cc1)c1ccc(Cl)cc1
inactive: outcome [1] | outcome [3] | outcome [4] | outcome [5] | outcome [6] | outcome [7]

CCOc1cc(OCC)c(C(C)=O)cc1OCC
inactive: outcome [1] | outcome [3] | outcome [4] | outcome [5] | outcome [6] | outcome [7] | outcome [9] | Potency [8]

CC(C)(Cc1c[nH]c2ccccc12)NCC(O)COc1ccccc1C#N (centres undefined)
inactive: outcome [1] | outcome [3] | outcome [4] | outcome [5] | outcome [6] | outcome [7] | outcome [9]

COc1cccc([C@H](O)C2CCN(CCc3ccc(F)cc3)CC2)c1OC
inactive: outcome [1] | outcome [3] | outcome [4] | outcome [5] | outcome [6] | outcome [7] | outcome [9] | Potency [8]

Cc1cc(N)n(-c2ccccc2)n1
inactive: Potency [2] | outcome [3] | outcome [4] | outcome [5] | outcome [6] | outcome [7]

O=S(=O)(O)c1cc(Cl)c(Cl)cc1Cl
inactive: outcome [1] | outcome [3] | outcome [4] | outcome [5] | outcome [6] | outcome [7] | outcome [9]

O=C(O)CCc1nc2ccccc2[nH]1
inactive: Potency [2] | outcome [3] | outcome [4] | outcome [5] | outcome [6] | outcome [7]

Cc1ccc(NC(=O)c2ccc(CN3CCN(C)CC3)cc2)cc1Nc1nccc(-c2cccnc2)n1
inactive: Potency [2] | outcome [3] | outcome [4] | outcome [5] | outcome [6] | outcome [7]

O=C(Nc1ccc2c(c1)Cc1ccccc1-2)C(F)(F)F
inactive: outcome [1] | outcome [3] | outcome [4] | outcome [5] | outcome [6] | outcome [7] | outcome [9] | Potency [8] | Potency [10]

O=C(O)c1ccncc1
inactive: outcome [1] | outcome [3] | outcome [4] | outcome [5] | outcome [6] | outcome [7] | outcome [9] | Potency [8] | Potency [10]

CC(=O)Oc1cccc2c1C(=O)c1c(OC(C)=O)cc(C(=O)O)cc1C2=O
inactive: outcome [1] | Potency [2] | outcome [3] | outcome [4] | outcome [5] | outcome [6] | outcome [7] | Potency [10]

COc1ccc(C(=O)c2ccc(C)cc2)c(O)c1
inactive: outcome [1] | outcome [3] | outcome [4] | outcome [5] | outcome [6] | outcome [7] | outcome [9]
